“And” between values parts separate entries of the source, which are not always exact repeats. Equal entries are not always repeated. Results filed as inconclusive are left out. The source made the active and inactive calls. Unless noted, calls follow the shape of the dose curve; as a rule, active = well fitted curve in the direction sought with a large enough effect; inconclusive = small, poorly fitted or top-dose-only effect, or another doubt; inactive = no such curve, though single readings can be large; an effect the other way counts as inactive or inconclusive.
Legend:
[1] = Cell Viability - BJ (AID 421; calls by dose curve;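 also: potency is read from the fitted curve at half-maximal effect; cells exposed to compound for 40 hours at 37 °C before readout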); settings: BJ fibroblast viability, qHTS
Summary of the method: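 Quantitative HTS: ATP depletion in BJ cells after 40 hr compound exposure in complete culture medium, detected with CellTiter-Glo; AC50 from standard Hill fits.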

[2] = Cell Viability - HepG2 (AID 433; calls by dose curve;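 also: potency is read from the fitted curve at half-maximal effect; cells exposed to compound for 40 hours; potency for ATP loss meaning cytotoxicity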); settings: qHTS
Summary of the method: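 Cytotoxicity read as ATP loss (CellTiter-Glo luminescence) after 40 hr compound exposure of HepG2, 1500 cells/well, 37 °C. AC50 by Hill equation; 0% set by DMSO, 100% inhibition by 100 uM tamoxifen.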

[3] = target: Mitogen-activated protein kinase 10 (Mus musculus) (UniProt Q61831); experiment: JNK3 AlphaScreen Assay (AID 530; active = well fitted curve in either direction with a large enough effect, not every such curve was filed as active;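 also: kinase came from lysate of stimulated human HepG2 cells; signal reports phosphorylation of biotinylated GST-cJun 1-79 at Ser73 with 10 µM ATP; % is scaled to controls: 0 for no effect and ±100 for the full control effect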); settings: JNK3 lysate, c-Jun phosphorylation; series mostly up to 11.4 µM
Summary of the method: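 qHTS titrations with 15 min compound pre-incubation before adding ATP (10 uM final). Read-out: AlphaScreen of Ser73-phosphorylated biotin-GST-cJun using HepG2 lysate JNK3 activated by IL-1β and TNFα.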

[4] = Cell Viability - H-4-II-E (AID 543); settings: H-4-II-E rat hepatoma viability; series mostly up to 92.2 µM;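 also: cells exposed to compound for 40 hours; nearly all actives have a fitted effect of over 35% in size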; also: potency is read from the fitted curve at half-maximal effect
Summary of the method: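 CellTiter-Glo luminescence (intracellular ATP) measured after 40 h compound exposure at 37 °C in H-4-II-E rat hepatoma cells seeded at 1500/well. Values are AC50s fitted with the standard Hill equation.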

[5] = MultiTox-Fluor Cytotoxicity Assay - LYMP1-002 - Live Cells (AID 955); settings: LYMP1-002 lymphoblastoid live-cell protease fluorescence viability; series mostly up to 46.1 µM;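 also: cells exposed to compound for 16 hours; % is scaled to controls: 0 for no effect and ±100 for the full control effect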
Summary of the method: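 After 16 h compound exposure at 37 C, live LYMP1-002 lymphoblastoid cells (2500/well) were quantified by cleavage of cell-permeant GF-AFC substrate, read at 405/510 nm after 60 min. Concentration-response fitted with Hill equation for AC50.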

[6] = Cell Viability - LYMP1-003 - Assay at 40 hr (AID 964); settings: LYMP1-003 lymphoblastoid viability; series mostly up to 92.2 µM; also: nearly all actives have a fitted effect of over 60% in size; also: potency is read from the fitted curve at half-maximal effect
Summary of the method: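 Viability is taken as cellular ATP, read by CellTiter-Glo luminescence after 40 h of compound exposure at 37 C. Cells: human lymphoblastoid line LYMP1-003 at 2500/well; AC50 values derived by Hill-equation fitting of concentration-response data.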

[7] = Cell Viability - LYMP2-004 (AID 966); settings: LYMP2-004 lymphoblastoid cell viability, qHTS; series mostly up to 92.2 µM; also: nearly all actives have a fitted effect of over 65% in size; also: potency is read from the fitted curve at half-maximal effect;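 as to activity change, negative = cytotoxicity: plate controls were DMSO only for no effect and tetraoctylammonium bromide control for full effect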
Summary of the method: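 AC50 values come from Hill modelling of concentration-dependent loss of intracellular ATP, measured by CellTiter-Glo luminescence. Human LYMP2-004 lymphoblastoid cells (2500/well) were exposed to compound for 24 h at 37 C.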

[8] = Cell Viability - LYMP2-013 (AID 970); settings: LYMP2-013 lymphoblastoid cells viability; series mostly up to 92.2 µM; also: nearly all actives have a fitted effect of over 55% in size; also: potency is read from the fitted curve at half-maximal effect
Summary of the method: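 qHTS cytotoxicity: ATP-dependent luminescence (CellTiter-Glo, 30 min room temperature) read after 24 h compound exposure at 37 C of 2500 LYMP2-013 lymphoblastoid cells per well. Concentration-response fitted with Hill equation to give AC50.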

[9] = Cell Viability - LYMP2-002 (AID 977); settings: LYMP2-002 lymphoblastoid cell viability, qHTS; series mostly up to 92.2 µM;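 also: plate controls were DMSO only for no effect and 92 µM tetraoctylammonium bromide for full effect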
Summary of the method: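 Human lymphoblastoid cells (2500/well) in complete medium were preincubated 5 hr at 37 C, then exposed to compounds for 24 hr at 37 C. Intracellular ATP was read by CellTiter-Glo luminescence; AC50 came from Hill-equation concentration-response fits.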

[10] = Cell Viability - LYMP2-016 (AID 984); settings: LYMP2-016 lymphoblastoid cell viability, qHTS; series mostly up to 92.2 µM; also: % is scaled to controls: 0 for no effect and ±100 for the full control effect; nearly all actives have a fitted effect of over 55% in size
Summary of the method: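 Cytotoxicity was scored by luminescent ATP content (CellTiter-Glo) after 24 h compound exposure at 37 C of a human lymphoblastoid line at 2500 cells/well. Concentration-response data were fitted to the Hill equation for AC50.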

[11] = Cell Viability - LYMP2-018 (AID 985); settings: LYMP2-018 lymphoblastoid cells, viability (qHTS); series mostly up to 92.2 µM; also: nearly all actives have a fitted effect of over 50% in size; also: potency is read from the fitted curve at half-maximal effect;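 as to activity change, negative = cytotoxicity: plate controls were DMSO only for no effect and tetraoctylammonium bromide at 92 µM for full effect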
Summary of the method: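 Viability read as CellTiter-Glo luminescence (cellular ATP) after 24 hr compound exposure at 37 C of 2500 LYMP2-018 lymphoblastoid cells/well, pre-plated 5 hr. Hill-equation modelling gave AC50.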

[12] = Cell Viability - LYMP2-020 (AID 986); settings: series mostly up to 92.2 µM; also: nearly all actives have a fitted effect of over 55% in size; also: potency is read from the fitted curve at half-maximal effect
Summary of the method: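 Cytotoxicity in qHTS format: luminescent ATP readout from CellTiter-Glo after 24 h compound exposure at 37 C in complete medium. LYMP2-020 lymphoblastoid cells were seeded at 2500/well; concentration-response data fitted to the Hill equation for AC50.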

[13] = Cell Viability - LYMP2-022 (AID 987); settings: LYMP2-022 lymphoblastoid cell viability; series mostly up to 92.2 µM; also: nearly all actives have a fitted effect of over 55% in size; also: potency is read from the fitted curve at half-maximal effect
Summary of the method: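 Cytotoxicity read as decreased cellular ATP (CellTiter-Glo luminescence, 30 min room temperature) after 24 hours compound exposure of 2500 lymphoblastoid LYMP2-022 cells/well at 37 C. Concentration-response data fitted with standard Hill equation for AC50.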

[14] = qHTS assay for small molecule antagonists of retinoid X receptor alpha signaling (AID 588546; active = well fitted inhibition curve with a large enough effect in the signal ratio, with a control signal flat, not every such curve was filed as active; the % refers to the signal ratio;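 also: cells stimulated with 9-cis-retinoic acid as agonist; % is scaled to controls: 0 for no effect and ±100 for the full control effect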); settings: HEK293T RXRa-UAS-bla, beta-lactamase ratio, antagonist mode; measured here: W530 green channel, cytotoxicity proxy
Summary of the method: (§1)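 Beta-lactamase reporter inhibition, read as CCF4 fluorescence ratio (ex 405, em 460/530 nm) after 2 h at RT. HEK293T UAS-bla cells, 2500/well, were stimulated with 9-cis-RA at 500 or 100 nM final alongside test compound for 18 h at 37 C.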

[15] = target: Retinoic acid receptor RXR-alpha (Homo sapiens) (UniProt P19793); experiment: as above; settings: HEK293T RXRa-UAS-bla, beta-lactamase ratio, antagonist mode
Retinoic acid receptor RXR-alpha (Homo sapiens), sequence (P19793 whole entry, looked up): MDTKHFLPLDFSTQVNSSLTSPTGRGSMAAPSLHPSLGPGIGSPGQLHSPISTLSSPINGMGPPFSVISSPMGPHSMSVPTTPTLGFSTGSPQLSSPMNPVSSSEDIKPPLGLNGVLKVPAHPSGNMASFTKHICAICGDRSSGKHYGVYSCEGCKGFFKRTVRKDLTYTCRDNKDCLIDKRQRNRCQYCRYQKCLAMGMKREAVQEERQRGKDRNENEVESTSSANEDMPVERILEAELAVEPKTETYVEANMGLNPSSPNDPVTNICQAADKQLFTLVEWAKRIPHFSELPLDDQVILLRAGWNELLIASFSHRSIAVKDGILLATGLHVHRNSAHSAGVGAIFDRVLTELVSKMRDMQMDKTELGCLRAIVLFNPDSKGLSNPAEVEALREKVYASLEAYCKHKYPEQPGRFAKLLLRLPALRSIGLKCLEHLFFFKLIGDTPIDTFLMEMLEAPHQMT
Summary of the method: as §1

[16] = target: Thyroid hormone receptor beta (Homo sapiens) (UniProt P10828); experiment: qHTS assay for small molecule antagonists of thyroid hormone receptor beta signaling (AID 588547; active = well fitted inhibition curve with a large enough effect in the signal ratio, with a control signal flat, not every such curve was filed as active; the % refers to the signal ratio;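 also: cells stimulated with 0.4 nM T3 agonist during compound exposure; % is scaled to controls: 0 for no effect and ±100 for the full control effect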); settings: TR-UAS-bla HEK293, beta-lactamase ratio, antagonist mode, 18 h
Thyroid hormone receptor beta (Homo sapiens), sequence (P10828 whole entry, looked up): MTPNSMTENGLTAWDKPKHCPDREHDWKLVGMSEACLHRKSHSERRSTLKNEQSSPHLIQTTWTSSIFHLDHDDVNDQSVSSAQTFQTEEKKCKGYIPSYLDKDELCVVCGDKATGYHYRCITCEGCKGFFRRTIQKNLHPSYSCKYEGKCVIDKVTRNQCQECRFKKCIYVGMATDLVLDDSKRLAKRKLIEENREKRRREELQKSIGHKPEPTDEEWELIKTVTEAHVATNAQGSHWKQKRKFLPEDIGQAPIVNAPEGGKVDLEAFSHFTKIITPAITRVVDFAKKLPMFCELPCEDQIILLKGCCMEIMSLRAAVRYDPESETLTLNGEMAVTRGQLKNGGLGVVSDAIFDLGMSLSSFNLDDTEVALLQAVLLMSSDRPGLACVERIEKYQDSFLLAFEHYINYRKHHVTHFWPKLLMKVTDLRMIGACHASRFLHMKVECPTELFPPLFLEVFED
Summary of the method: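 Inhibition of T3-driven (0.4nM final) beta-lactamase reporter activity was measured over 0.59 nM to 92 uM compound after 18 h at 37 C. The cells were GripTite HEK293 TR-UAS-bla in charcoal/dextran-stripped serum, with CCF4 ratio read-out and IC50 from Hill fits.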

[17] = qHTS assay for environmental chemicals that activate the Aryl hydrocarbon Receptor (AhR) signaling pathway (AID 651777); settings: 1A2-DRE human hepatoma cells, luciferase, 24 h; activation: stronger effect = higher value; also: nearly all actives have a fitted effect of over 15% in size; also: potency is read from the fitted curve at half-maximal effect; as to activation: % of control where 0% means no effect
Summary of the method: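 Concentration–response screening used 1,200 1A2-DRE cells per well, 24 hr compound exposure (37 C, 5% CO2), and One-Glo luminescence as the AhR-driven CYP1A2 reporter signal.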

[18] = target: Nuclear receptor subfamily 1 group I member 2 (Rattus norvegicus) (UniProt Q9R1A7); experiment: qHTS assay for small molecule activators of the rat pregnane X receptor (rPXR) signaling pathway (AID 651751; call rule not given here; also: 0% is about no effect); settings: rPXR reporter cells, luciferase (One-Glo), 24 h
Nuclear receptor subfamily 1 group I member 2 (Rattus norvegicus), sequence (Q9R1A7 whole entry, looked up): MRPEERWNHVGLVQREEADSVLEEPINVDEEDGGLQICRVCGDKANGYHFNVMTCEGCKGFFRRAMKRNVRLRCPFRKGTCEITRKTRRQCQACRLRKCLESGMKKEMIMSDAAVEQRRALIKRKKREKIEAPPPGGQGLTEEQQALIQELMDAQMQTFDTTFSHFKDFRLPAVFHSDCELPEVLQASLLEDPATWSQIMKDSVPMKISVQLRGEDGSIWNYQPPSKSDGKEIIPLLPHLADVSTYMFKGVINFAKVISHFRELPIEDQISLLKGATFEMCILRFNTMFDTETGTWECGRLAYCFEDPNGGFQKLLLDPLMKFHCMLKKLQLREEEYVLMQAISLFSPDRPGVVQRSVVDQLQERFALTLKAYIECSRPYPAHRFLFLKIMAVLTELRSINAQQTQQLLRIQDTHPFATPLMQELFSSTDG

[19] = Cell Viability - N2a (AID 540); settings: N2a mouse neuroblastoma cell viability; activity change, negative = cytotoxicity: at 92.2 µM (top of the series); also: nearly all actives have a fitted effect of over 45% in size; also: potency is read from the fitted curve at half-maximal effect;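 as to activity change, negative = cytotoxicity: plate controls were DMSO alone for no effect and tamoxifen control for full effect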
Summary of the method: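 CellTiter-Glo ATP luminescence, read 20 min after reagent at room temperature, reported viability following 40 h compound treatment at 37 °C. N2a mouse neuroblastoma cells seeded 1500/well; Hill equation gave AC50.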

[20] = MultiTox-Fluor Cytotoxicity Assay - LYMP1-002 - Dead Cells (AID 960); settings: LYMP1-002 lymphoblastoid cells, dead-cell protease fluorescence; series mostly up to 46.1 µM; also: nearly all actives have a fitted effect of over 60% in size; also: potency is read from the fitted curve at half-maximal effect
Summary of the method: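 Dead-cell fluorescence (Ex/Em 485/520) after 16 h compound exposure at 37 C of LYMP1-002 lymphoblastoid cells in complete medium; AC50 by Hill equation, with data scaled between DMSO and 15 uM tetraoctylammonium bromide.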

CCCCC(CC)COP(=O)(OCC(CC)CCCC)OCC(CC)CCCC (configuration not stated)
inactive: Potency [1] > 92 µM | Potency [2] > 92 µM | Potency [3] | Potency [4] | outcome [5] | Potency [6] | Potency [7] | Potency [8] | Potency [9] | Potency [10] | Potency [11] | Potency [12] | Potency [13] | max response [15] -4.08% | activity change % (negative = inhibition) [16] -23.6% | activation [17] -1.66% | max response [18] 1.51%
-7.24%: max response [14]

CC(C)(C)C(=O)C1C(=O)c2ccccc2C1=O
inactive: Potency [1] > 92 µM | outcome [5] | Potency [20] | Potency [6] | Potency [7] | Potency [8] | Potency [9] | Potency [10] | Potency [11] | Potency [12] | Potency [13] | activity change % (negative = inhibition) [16] 12.3% | activation [17] 5.77% | max response [18] -2.46%
active: activity change, negative = cytotoxicity [19] -83%

C/C=C1/C(=O)C[C@H]2[C@@H]3CCC4=CC(=O)CC[C@]4(C)[C@H]3CC[C@]12C
active: Potency [20] 31.6 µM | Potency [6] 39.8 µM | Potency [8] 50.1 µM | Potency [11] 50.1 µM | Potency [12] 39.8 µM | Potency [13] 39.8 µM
inactive: Potency [1] > 92 µM | Potency [2] > 92 µM | Potency [3] | Potency [7] | activation [17] 1.95%

Cc1c(C(=O)O)c(O)cc2c1C(=O)c1c(O)c([C@H]3O[C@H](CO)[C@@H](O)[C@H](O)[C@H]3O)c(O)c(O)c1C2=O
-15.8%: max response [14]
inactive: outcome [5] | Potency [20] | Potency [9] | Potency [12] | max response [15] 21% | activation [17] -4.11% | max response [18] -9.27%

CCN(CC)c1ccc(N)cc1
inactive: Potency [20] | max response [15] -16.2% | max response [18] 3.24%
9.43%: max response [14]
active: activity change, negative = cytotoxicity [19] -118% | Potency [4] 79.4 µM | Potency [13] 39.8 µM | Potency [17] 44.7 µM

O=Nc1ccc(Nc2ccccc2)cc1
inactive: Potency [2] > 92 µM | Potency [3]
active: activity change, negative = cytotoxicity [19] -115% | Potency [4] 31.6 µM

Nc1ccc(N)c(Cl)c1
inactive: Potency [1] > 92 µM | Potency [2] > 92 µM | Potency [3] | activity change, negative = cytotoxicity [19] 3.89% | Potency [4] | outcome [5] | Potency [20] | Potency [7] | Potency [8] | Potency [9] | Potency [10] | Potency [11] | Potency [12] | max response [15] 9.54% | activity change % (negative = inhibition) [16] -7.72% | max response [18] -1.32%
4.58%: max response [14]
active: Potency [6] 39.8 µM | Potency [13] 39.8 µM

S=C(NC1CCCCC1)NC1CCCCC1
active: Potency [19] 31.6 µM
-2.99%: max response [14]
inactive: Potency [3] | outcome [5] | Potency [20] | Potency [6] | Potency [7] | Potency [8] | Potency [9] | Potency [10] | Potency [11] | Potency [12] | Potency [13] | max response [15] -14.3% | activity change % (negative = inhibition) [16] 30% | activation [17] 5.57% | max response [18] 8.83%

c1ccc(Nc2cccc3ccccc23)cc1
1.85%: max response [14]
inactive: Potency [1] > 92 µM | Potency [2] > 92 µM | Potency [4] | outcome [5] | Potency [6] | Potency [7] | Potency [8] | Potency [9] | Potency [10] | Potency [11] | Potency [12] | Potency [13] | max response [15] -23.3% | activity change % (negative = inhibition) [16] -18.5% and -42%

Cc1cc(=O)oc2cc(O)cc(O)c12
inactive: Potency [1] > 92 µM | Potency [2] > 92 µM | activity change, negative = cytotoxicity [19] -0.482% | Potency [4] | outcome [5] | Potency [20] | Potency [6] | Potency [7] | Potency [8] | Potency [9] | Potency [10] | Potency [11] | Potency [12] | Potency [13] | activation [17] 8.78% | max response [18] -2.67%

Cc1cccnc1
-1.12%: max response [14]
inactive: Potency [1] > 92 µM | Potency [2] > 92 µM | Potency [3] | Potency [4] | outcome [5] | Potency [20] | Potency [6] | Potency [7] | Potency [8] | Potency [9] | Potency [10] | Potency [11] | Potency [12] | Potency [13] | max response [15] 7.72% | activity change % (negative = inhibition) [16] 13.1% | activation [17] 0.348% | max response [18] -3.97%

O=C1c2ccccc2C(=O)C1(O)O
active: activity change, negative = cytotoxicity [19] -94.6% | Potency [7] 50.1 µM
inactive: Potency [2] > 92 µM | Potency [3] | outcome [5] | Potency [20] | Potency [6] | Potency [9] | Potency [10] | Potency [11] | Potency [12] | max response [15] 29.7% | activity change % (negative = inhibition) [16] -4.45% | activation [17] -0.0089% | max response [18] 1%
-5.61%: max response [14]

C=CC(C)(O)CCCC(C)CCCC(C)CCCC(C)C (configuration not stated)
-10.2%: max response [14]
inactive: Potency [1] > 92 µM | Potency [2] > 92 µM | Potency [3] | activity change, negative = cytotoxicity [19] -17.1% | Potency [4] | outcome [5] | Potency [20] | Potency [6] | Potency [7] | Potency [8] | Potency [10] | Potency [11] | Potency [12] | Potency [13] | max response [15] 7.39% | activity change % (negative = inhibition) [16] 8.61% | activation [17] -0.417% | max response [18] 4.48%

CCCCCCCC/C=C\CCCCCCCC(=O)N(CCO)CCO
inactive: Potency [1] > 92 µM | Potency [2] > 92 µM | Potency [3] | outcome [5] | Potency [6] | Potency [7] | Potency [8] | Potency [9] | Potency [10] | Potency [11] | Potency [12] | Potency [13] | activation [17] 2.99% | max response [18] 3.59%
active: activity change, negative = cytotoxicity [19] -111% | Potency [4] 39.8 µM | Potency [20] 31.6 µM

From PubChem BioAssay (NCATS)
